High-throughput results from PubChem BioAssay.
Hits are enriched below; roughly 2.3% of the tested compounds scored in any of these assays.
GLP-1R inv ag – inverse agonists of human GLP-1 receptor; P43220; HEK293 GLP-1R CRE-luciferase, luminescence, 24 h; GLP-1R form is constitutively active; Potency, µM (doses to about 38.3 µM), inactives show at the top dose activity change, negative = inhibition, actives largely listed as inhibitors; 1.6% of 410,000 active; AID 624417; note: % is set by controls: 0 for no effect and ±100 for the full control effect; nearly all actives have a fitted effect of over 55% in size
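Inverse agonists were sought by their lowering of basal cAMP reporter luciferase output in HEK293 cells stably carrying constitutively active human GLP-1R, after 24 h compound treatment.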
PTHR1 ag – agonists of human PTHR1 parathyroid hormone receptor | AID 743266 | HEK293 GP2 PTHR1 cells, GloSensor cAMP luminescence, 1 h | 0.075% of 410,000 active | Potency, µM (highest dose often 115 µM), without a hit: at the top dose activation, usual class: activators; note: nearly all actives have a fitted effect of over 55% in size
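HEK-293-derived GP2 cells expressing PTHR1 and a GloSensor cAMP reporter, 3,000/well, plated overnight, given luciferin plus IBMX (each 0.5 mM as added) for 1 h at 37 °C, then compound for 1 h at 37 °C. Luminescence was read after 15 min at room temperature.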
GLP1R ag – activates the human GLP-1 receptor | 0.007% of 380,000 active | Potency, µM (series often up to 45.6 µM), inactives show top-dose activation, actives largely listed as activators | HEK293 GLP-1R CRE-luciferase, luminescence, 4-6 h; cells express a hypersensitive GLP-1R form | P43220; note: % of control where 0% means no effect
12-LOX inh – ALOX12 (human) lipoxygenase inhibition. 1.1% of 580,000 active. AID 1671190. Potency, µM (highest dose often 108 µM), inactives show at the top dose activity change, negative = inhibition, most hits filed as inhibitors. P18054. purified 12hLO, xylenol orange hydroperoxide absorbance; note: % is set by controls: 0 for no effect and ±100 for the full control effect
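Hydroperoxide product was detected by ferrous iron/xylenol orange as the 573 to 405 nm absorbance ratio. Arachidonic acid at 40 uM (final) was turned over for 30 min at room temperature by 150 nM human 12hLO, pH 7.0 Hepes buffer, after 15 min compound preincubation.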
GLS inhibitor – glutaminase GLS (human) inhibition; O94925; GLS enzymatic activity, qHTS titration; Potency, µM (series often up to 45.5 µM), inactives show at the top dose activity change, negative = inhibition, actives largely listed as inhibitors; 0.21% of 410,000 active; AID 624170; note: % is set by controls: 0 for no effect and ±100 for the full control effect
Target sequence (O94925 whole entry, looked up): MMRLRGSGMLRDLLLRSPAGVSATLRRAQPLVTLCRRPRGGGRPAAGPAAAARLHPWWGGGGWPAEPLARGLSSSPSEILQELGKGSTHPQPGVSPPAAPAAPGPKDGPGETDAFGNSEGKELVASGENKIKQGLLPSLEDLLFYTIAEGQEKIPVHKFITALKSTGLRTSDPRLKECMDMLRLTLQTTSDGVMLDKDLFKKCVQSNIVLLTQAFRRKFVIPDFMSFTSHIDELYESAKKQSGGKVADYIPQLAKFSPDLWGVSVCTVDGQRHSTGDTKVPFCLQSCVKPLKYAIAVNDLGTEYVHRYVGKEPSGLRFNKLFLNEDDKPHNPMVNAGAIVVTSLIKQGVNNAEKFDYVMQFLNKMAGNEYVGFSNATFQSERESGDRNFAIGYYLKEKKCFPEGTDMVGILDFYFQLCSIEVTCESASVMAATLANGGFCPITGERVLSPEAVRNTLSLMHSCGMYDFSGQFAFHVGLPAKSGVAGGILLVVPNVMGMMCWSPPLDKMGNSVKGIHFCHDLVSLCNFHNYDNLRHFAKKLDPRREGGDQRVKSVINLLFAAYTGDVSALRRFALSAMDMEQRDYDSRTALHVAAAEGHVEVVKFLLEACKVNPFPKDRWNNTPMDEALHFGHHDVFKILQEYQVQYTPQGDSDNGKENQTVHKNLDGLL
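Coupled fluorescence readout: glutamate oxidase/HRP/Amplex Red detect glutamate formed by hKGA from L-glutamine (1 mM solution added). Buffer 45 mM KH2PO4 pH 8.2, 0.02% Tween-20; reads at t0 and 30 min RT.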
GRP78 ERSR act – ER stress response induction in glioma; U87-MG GRP78 promoter luciferase reporter, 16 h; Potency, µM, without a hit: top-dose activation, actives largely listed as activators; 0.02% of 420,000 active; AID 602332; note: series mostly up to about 76 µM; % of control where 0% means no effect; nearly all actives have a fitted effect of over 35% in size
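Stably transfected U87-MG human glioma cells carrying a GRP78-based luminescent sensor were seeded at 1000 cells/well, pin-dosed with compounds and incubated 16 h. Luciferase reagent was then added, and end-point luminescence was read after 10 min at room temperature.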
* marks the source's active call; other numbers are inactive results; i = inactive; ? = inconclusive; / = no result shown; ! = not active in a repeat; [ ] = remark or other dose. Calls come from the whole dose curve; as a rule, active = well fitted curve in the direction sought with a large enough effect; inconclusive = small, poorly fitted or top-dose-only effect, or another doubt; inactive = no such curve, though single readings can be large; an effect the other way counts as inactive or inconclusive. Potency is the fitted concentration of half-maximal effect.

SMILES	GLP-1R inv ag	PTHR1 ag	GLP1R ag	12-LOX inh	GLS inhibitor	GRP78 ERSR act
CCOc1cc(C(=O)N2CCN(C(=O)OC(C)(C)C)CC2)ccc1OC	/	/	/	9%	/	/
Cc1ccc(N2C(=O)N3[C@H](c4ccc(Cl)cc4)[C@@H]4C(=O)N(C5CCCCC5)C(=O)[C@@H]4[C@]3(Cc3ccccc3)C2=O)cc1	?	-35%	-2%	?	-6%	-2%
Cc1ccccc1-c1noc(CSc2nnc(C3CC3)n2-c2ccccc2)n1	/	/	/	-20%	/	/
Cc1ccc(C)c(Nc2nc3nonc3nc2Nc2cccc(C)c2C)c1	?	-83%	/	-9%	11%	-3%
O=C(Nc1ccc2c(ccn2CCN2CCOCC2)c1)C1CCC1	/	/	/	3%	/	/
Cc1ccc(NCc2ccc(O)c3ncccc23)cc1	-17%	-3%	0%	4µM*	30%	-1%
Cc1nc(NCC2CCCO2)c(C#N)c2c1CCCC2 (configuration not stated)	/	/	/	39%	/	/
COc1ccc(OCC(O)Cn2c(=N)n(CCN3CCCCC3)c3ccccc32)cc1 (configuration not stated)	10µM*!	-4%[57.5 µM]	4%	?	?	-8%
Cc1ccc(OCc2cc(C(=O)N(C)C3CCCc4ccccc43)no2)cc1C (configuration not stated)	11µM*	-31%	7%	-5%	-1%	5%
CCCNC(=S)NCCN1CCCCC1	8%	i	-11%	0.63µM*	15%	-7%
CCCSc1nc(C)cc(C)c1S(=O)(=O)c1ccccc1C	8.9µM*	i	11%	0%	0%	0%
CC(C)Oc1cccc(C(=O)NC(=S)Nc2ccccc2)c1	?	-24%	-1%	22µM*	11%	-1%
CCOC(=O)CSC1=C(C#N)C(c2ccc(C)o2)CC(=O)N1 (configuration not stated)	0.56µM*	6%	18%	?	-9%	-5%
Cc1ccc(-c2noc(-c3cccn3CC(=O)N3CCC(C)CC3)n2)cc1	/	/	/	10%	/	/
COc1ccccc1CNS(=O)(=O)c1cc(CN2C(=O)c3cccnc3C2=O)ccc1OC	12%	i	0%	35µM*	-3%	-3%
O=C(O)CCC(=O)NNc1ncnc2ccccc12	2%	-1%	10%	-1%	15%	3%
O=C1OCCC1NC(=S)Nc1cccc2ccccc12 (configuration not stated)	/	/	/	5%	/	/
O=C(/C=C/c1ccco1)Nc1sc2c(c1C(=O)O)CCC2	-11%	-60%[57.5 µM]	0%	?	12%	7%
CC(O)(CS(=O)(=O)Cc1ccc(Cl)cc1)C(=O)Nc1cccc(C(F)(F)F)c1 (configuration not stated)	-47%	i	3%	3.2µM*	-1%	0%
O=C(Nc1ccc(Cl)cc1)N1CCC(c2nn(-c3ccc(Cl)cc3)c(=O)[nH]2)CC1	/	/	/	13µM*	/	/
O=C(Cn1ncc(=O)c2ccccc21)N1CCCC1c1ccc2c(c1)OCCCO2 (configuration not stated)	/	/	/	-3%	/	/
CC1CCN(CC2CCCCN2)CC1 (configuration not stated)	/	/	/	-3%	/	/
Cc1cccc(OCC(=O)N(Cc2ccc(N(C)C)cc2)Cc2ccco2)c1C	10µM*	-85%	/	-6%	7%	/
COc1ccc(-c2[nH]c(-c3ccc(F)cc3)nc2SCC(=O)NC2CCCC2)cc1	7.9µM*	i	4%	-1%	0%	-4%
C=CCn1c(SCC(=O)NC2CCCC2)nc2scc(-c3ccco3)c2c1=O	?	i	8%	45µM*	0%	4%
SMILES	GLP-1R inv ag	PTHR1 ag	GLP1R ag	12-LOX inh	GLS inhibitor	GRP78 ERSR act
CC(=O)Nc1ccc(S(=O)(=O)Nc2cc3c(cc2SC2CCCCC2)n(C)c(=O)n3C)cc1	/	/	/	-7%	/	/
COc1ccccc1NC(=S)N(Cc1ccccc1)Cc1ccccn1	?	i	14%	-5%	2%	-3%
O=c1c2ccccc2sn1-c1ccccc1	10µM*	-14%	-8%	0.56µM*	4.5µM*	-15%
O=C(O)COc1ccccc1C=NNc1ccc([N+](=O)[O-])cc1S(=O)(=O)Nc1ccc(Cl)cc1	?	-5%	-2%	35µM*	?	-4%
COc1ccc(-c2nc3cnc(N(C)C)nc3n(-c3ccccc3)c2=O)cc1	/	/	/	0%	/	-1%
COc1ccc(CCCc2nnc(SCC(=O)Nc3ccc(C)cc3)o2)cc1C	6%	-33%	/	18µM*!	3%	1%
CCc1cc(C(=O)O)c2c(c1)C(C)CC(C)(C)N2 (configuration not stated)	/	/	/	-36%	/	/
COc1ccc(CCNC(=O)c2ccc3c(=O)n(-c4ccccc4)c(=O)[nH]c3c2)cc1OC	/	/	/	1%	/	/
CCCc1cc(CN2CCOCC2)c(O)c(CN2CCOCC2)c1O	-25%	-6%	2%	35µM*	-1%	-14%
Cn1c(Oc2ccc(F)cc2)c(C=O)c2ccccc21	10µM*	-17%	5%	-2%	-6%	-2%
COc1cc(OC)cc(C(=O)Nc2cc(C)c(O)c(-c3nc4ccccc4o3)c2)c1	/	/	/	25%	/	/
CN1CC(=O)N(C2CCC2)Cc2c(NCc3ccc(F)cc3)ncnc21	/	/	/	-3%[6.33 µM]	/	/
Cc1ccc(NC(=O)CN(C)C(=O)c2cc(-c3cccs3)nn2-c2ccccc2)cc1	7.9µM*	-63%	4%	441%	2%	-7%
S=c1[nH]nc(C2CCCCC2)n1/N=C/c1ccccn1	16%	-2%	-1%	18µM*	-15%	-3%
Cc1ccc(C(=O)N2CCc3cc4c(cc3C2C)OCCCO4)cc1 (configuration not stated)	11µM*	-74%	-1%	13%	-8%	3%
CN1CCN(c2ncnc3c2[nH]c2ccc(F)cc23)CC1	-6%	i	4%	15%	0%	-3%
C1=C(CCNc2ncnc3c2[nH]c2ccccc23)CCCC1	4.5µM*	-26%	-7%	?	12%	-3%
